Here are results for 18 molecules from PubChem BioAssay (NCATS).

Inconclusive results are not listed. Entries that show only a call come without a potency. Activity calls are given as the source filed them. The call rests on the fitted dose curve; in most records, active means well fitted cell-killing curve with a large enough effect; inconclusive means small, poorly fitted or top-dose-only effect, or effect the other way; inactive means no such curve, though single readings can be large or run the other way.

The experiment in a line: qHTS assay to identify small molecule inhibitors of chordoma cells - UCH-1 (AID 1259355). Further: nearly all actives have a fitted effect of over 55% in size. As to conditions: UCH-1 chordoma viability, CellTiter-Glo, 48 h, combination; series mostly up to 46.1 µM. A digest of the protocol:
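Luminescent ATP read-out (CellTiter-Glo, 30min at room temperature) measured viability of UCH-1 cells exposed for 48hr to test drugs at 15 concentrations, co-dosed with a five-agent combination of auranofin, camptothecin, doxorubicin, rubitecan and topotecan.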
In the case of `O=C/C=C/c1ccccc1`, the Potency result is “inactive”.
The entry for `O[C@H]1[C@H]2[C@H](O)CCCN2C[C@H]1O` is “inactive”; for `C[C@]12C=CC(=O)C=C1CC[C@@H]1[C@@H]2CC[C@]2(C)OC(=O)CC[C@@H]12` it is “inactive”; for `[O]=[Cd]` it is “inactive”.
To `CC[N+](C)(CC)CCOC(=O)C(O)(c1ccccc1)c1ccccc1` belongs “inactive”; to `CNC(=O)Oc1ccccc1C(=O)Nc1ccccc1`, “inactive”; to `C[C@@H](Cc1ccccc1)N(C)C`, “inactive”.
To `C=CC[C@]1(O)CC[C@H]2[C@@H]3CCC4=CCCC[C@@H]4[C@H]3CC[C@@]21C` belongs “inactive”; to `Clc1ccccc1Cl`, “inactive”; to `CN1[C@@H]2CC[C@H]1CC(OC1c3ccccc3CCc3ccccc31)C2` (stereo partly drawn), “inactive”.
`CC(=O)Oc1ccc2c3c1O[C@H]1[C@@H](OC(C)=O)C=C[C@H]4[C@@H](C2)N(C)CC[C@@]341`: the Potency result was “inactive”.
Consider `CCNC1(c2cccs2)CCCCC1=O` (stereo not drawn), for which the Potency result was “inactive”.
On to `CC(N)Cc1ccc(O)cc1` (stereo not drawn), for which the Potency entry was “inactive”.
In the case of `CC[C@H](C)[C@H]1O[C@]2(C=C[C@@H]1C)C[C@@H]1C[C@@H](C/C=C(\C)[C@@H](O[C@H]3C[C@H](OC)[C@@H](O[C@H]4C[C@H](OC)[C@@H](O)[C@H](C)O4)[C@H](C)O3)[C@@H](C)/C=C/C=C3\CO[C@@H]4[C@H](O)C(C)=C[C@@H](C(=O)O1)[C@]34O)O2`, the Potency result was “inactive”.
Regarding `CN1C2CCC1CC(OC(c1ccccc1)c1ccc(Cl)cc1)C2` (stereo not drawn), the Potency entry was “inactive”.
Consider `CNC1(c2ccccc2Cl)CCCCC1=O` (stereo not drawn), for which the Potency entry was “inactive”.
As to `Clc1ccc(C(Cn2ccnc2)OCc2csc3c(Cl)cccc23)c(Cl)c1` (stereo not drawn), the Potency result was “inactive”.
The entry for `C#CC(C)(O)CC` (stereo not drawn) is “inactive”.
